Only some compounds are listed: those with a hit (about 3% of all), similar ones and a draw of the others.
Chronic BCR inh – chronic active BCR signaling inhibition | ABC-DLBCL IkBa-CBG/CBR reporter, luminescence ratio, 4 h | Potency, µM (doses to about 46.1 µM), inactives show at the highest dose activity change, negative = inhibition, usual class: inhibitors | AID 493014 | 0.05% of 340,000 active; active = well fitted inhibition curve with a large enough effect in the signal ratio, with a control signal flat, not every such curve was filed as active; inconclusive = small, poorly fitted or top-dose-only effect, or effect the other way, or a change in a side signal; the % refers to the signal ratio;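 also: potency is read from the fitted curve at half-maximal effect; plate controls were basal doxycycline-induced cells for no effect and cells given 10 µM MG132 for full effect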
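Doxycycline induced both beetle luciferases in TMD8 lymphoma cells; IKK-driven degradation limits the IkappaBalpha-fused green signal, while red luminescence normalises for cell number and nonspecific effects. Compounds tested up to 46 uM, 4 hrs.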
ClpP mod – qHTS Assay for Activators of ClpP; Potency, µM (doses to about 57.5 µM), for the others: at the highest dose activity change, negative = active; 1.9% of 340,000 active; purified B. subtilis ClpP, FRET peptide cleavage, 20 min; active = well fitted falling curve with a large enough effect; inconclusive = small, poorly fitted or top-dose-only effect; inactive = no such curve, though single readings can be large or run the other way; also: potency is read from the fitted curve at half-maximal effect; the source files actives as falling curves though it sought activators and does not explain the sign; nearly all actives have a fitted effect of over 65% in size
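FRET quenching reversal measured ClpP activation: 10 microg/mL B. subtilis ClpP at pH 8 with the FRET-FV decapeptide, read at 430 nm after 320 nm excitation. The 20-min minus 0-min signal was scaled between DMSO/no-enzyme wells and ADEP (5.8 microM final).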
hERG WT inh – inhibitors of human wildtype KCNH2 potassium channel; U2OS, BacMam KCNH2, thallium flux FluxOr; hits give low values; 0.37% of 340,000 active; activity change, % at 1.84 µM;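 active = maximum activity change below -70%; inconclusive = maximum activity change between -70% and -50%; inactive = maximum activity change above -50%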; also: % is scaled to controls: 0 for no effect and ±100 for the full control effect
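U2OS cells transduced with wild-type KCNH2 virus are loaded with FluxOr dye for 45 min, and thallium flux is measured in kinetic reads before and after stimulation buffer. Rate constants are normalized to DMSO controls.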
KCNH2 3.1 block – inhibitors of human KCNH2 3.1 potassium channel isoform. U2OS KCNH2 3.1, thallium flux FluxOr; hits give low values. activity change, % (tested at about 1.8 µM). 0.95% of 340,000 active. AID 720553;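 active = maximum activity change below -70%; inconclusive = maximum activity change from -70% to -50%; inactive = maximum activity change above -50%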;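 also: thallium influx rate constant from kinetic fluorescence after stimulation buffer; % is scaled to controls: 0 for no effect and ±100 for the full control effect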
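U2OS cells transduced with KCNH2 3.1 mutant virus (1.77 x 10^8 /mL, 4 h), plated overnight at 37 C, loaded 45 min with FluxOr dye plus Red40 quencher. Thallium flux rate constant from kinetic reads after stimulation buffer, normalised to controls.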
ALOX12 inh – ALOX12 (human) lipoxygenase inhibition | purified 12hLO, xylenol orange hydroperoxide absorbance | P18054 | Potency, µM (doses to about 108 µM), inactives show top-dose activity change, negative = inhibition, usual class: inhibitors | 1.1% of 580,000 active; active = well fitted inhibition curve with a large enough effect; inconclusive = small, poorly fitted or top-dose-only effect, or another doubt; inactive = no such curve, though single readings can be large or run the other way; also: potency is read from the fitted curve at half-maximal effect; % is scaled to controls: 0 for no effect and ±100 for the full control effect
Target sequence (P18054 whole entry, looked up): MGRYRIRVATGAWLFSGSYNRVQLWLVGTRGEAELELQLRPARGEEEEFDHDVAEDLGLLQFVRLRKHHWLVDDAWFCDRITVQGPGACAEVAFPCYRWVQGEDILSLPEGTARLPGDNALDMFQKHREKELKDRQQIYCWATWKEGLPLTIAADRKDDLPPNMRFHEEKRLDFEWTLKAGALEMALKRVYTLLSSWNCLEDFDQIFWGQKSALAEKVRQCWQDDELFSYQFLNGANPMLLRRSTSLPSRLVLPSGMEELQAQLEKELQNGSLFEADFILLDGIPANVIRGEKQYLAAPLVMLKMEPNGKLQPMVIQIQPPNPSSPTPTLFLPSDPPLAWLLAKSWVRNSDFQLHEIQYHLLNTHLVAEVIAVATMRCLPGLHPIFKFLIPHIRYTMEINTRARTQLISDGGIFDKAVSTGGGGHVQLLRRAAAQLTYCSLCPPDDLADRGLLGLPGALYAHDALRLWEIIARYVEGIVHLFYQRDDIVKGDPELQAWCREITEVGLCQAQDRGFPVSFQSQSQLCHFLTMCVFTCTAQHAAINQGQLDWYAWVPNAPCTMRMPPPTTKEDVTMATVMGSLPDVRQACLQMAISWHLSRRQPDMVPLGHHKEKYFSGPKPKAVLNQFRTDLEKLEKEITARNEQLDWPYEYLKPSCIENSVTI
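Purified human 12hLO (150 nM final) in 25 mM Hepes, 0.01% Triton X-100, pH 7.0 was preincubated 15 min at room temperature with compound. Then 40 uM arachidonic acid was added, 30 min. Hydroperoxide was read by Fe-XO absorbance ratio 573/405 nm.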
LDHA block – blocks human lactate dehydrogenase A; purified LDHA, NADH/diaphorase-resazurin fluorescence; hits give low values; activity change, % (values are at about 110 or 230 µM); 0.15% of 480,000 active; AID 1347041; in the data active = activity change below about -30%; inconclusive = mostly about -25% to -30%;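 also: plate controls were DMSO wells for no effect and wells without enzyme for full effect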
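LDH5 2 nM; NADH 0.06 mM, pyruvate 0.2 mM; 200 mM Tris pH 7.4, EDTA, Tween-20; 5 min RT. Detection: diaphorase 0.133 mg/mL + resazurin 37 µM, fluorescence ex540/em590 at 0 and 20 min; normalized to enzyme-free and DMSO wells.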
An asterisk follows results filed as active; ? = inconclusive; / = not tested or not shown; ! = not confirmed by another sample; [ ] = dose if it differs, or a comment.

SMILES	Chronic BCR inh	ClpP mod	hERG WT inh	KCNH2 3.1 block	ALOX12 inh	LDHA block
COc1ccc2cc3c(N)nn(C(=O)c4ccc(Cl)c([N+](=O)[O-])c4)c3nc2c1	?	2%	-4	-10	-12%	-10
COc1ccc(-c2nc3cc(NC(C)=O)ccc3o2)cc1Cl	/	/	/	/	-1%	-10
Cc1cnc(C(=O)Nc2cccc(OC3CCCC3)c2)cn1	/	/	/	/	?	11
CC(=O)Nc1ccc(NC(=O)C/C(C)=N/NC(=O)C(=O)Nc2ccc(C)c(Cl)c2)cc1	?	/	-1	-84*	0%	-8
S=C(Nc1ccc(Oc2ccc(NC(=S)NC3CCCCC3)cc2)cc1)NC1CCCCC1	6%	0%	-14	-2	11µM*	-6
CCOc1ccc(-c2nn(-c3ccccc3)cc2C2NC(=O)NC(C)=C2C(=O)OC)cc1 (stereo not given)	/	/	/	/	?	0
COc1ccc(CNCC(O)(c2ccccc2)c2ccc(F)cc2)cc1OC (stereo not given)	?	/	-16	0	0%	-7
Cc1nc2c(C(=O)N3CCN(C)CC3)cnn2c(C)c1Cc1ccc(Cl)cc1	3%	25µM*	45	3	23%	-13
COc1ccc(Cn2c(-c3ccc(OC)cc3)n[nH]c2=S)cc1	0%	/	0	-8	16µM*	-3
N#Cc1cccc(C(=O)NC2CCSc3ccccc32)c1 (stereo not given)	/	/	/	/	3%	-11
CC(=O)O[C@H](CC(=O)O)C[N+](C)(C)C	0%	1%	-13	26	35µM*!	-11
Cc1ccc2nc(-c3cccc(N)c3)oc2c1	-11%	14µM*	-9	-2	-2%	-4
Cc1cc2nc(-c3ccc(SCC(=O)Nc4ccc(S(=O)(=O)N5CCCC5)cc4)nc3)[nH]c2cc1C	?	-5%	-11	-17	-15%	-6
CCN(Cc1ccco1)C(=O)c1cc2cc(Br)ccc2[nH]1	/	/	/	/	18µM*	5
CCc1nc(N2CCOCC2)c(C#N)c2c1COC(C)(C)C2	0%	?	2	8	1%	0
CN(Cc1ccc(F)cc1)Cc1ccnn1C	/	/	/	/	24%[176 µM]	/
COC(=O)Cn1c(Br)nc2c1c(=O)[nH]c(=O)n2C	/	/	/	/	51%	-12
Cc1ccc(S(=O)(=O)N(CC(N)=O)Cc2c(F)cccc2Cl)cc1	/	/	/	/	?	0
CN(Cc1ccccc1NC(=O)C1(C)CC1(Cl)Cl)C1CCCCC1 (stereo not given)	/	/	/	/	11%	6
O=C(CSc1nc2ccccc2c(=O)n1-c1ccccc1F)Nc1ccc2c(c1)CCC2	-6%	-5%	10	-16	-2%	13
N#C/C(=C/c1cccs1)c1ccc(C(F)(F)F)cn1	/	/	/	/	9%	1
Cc1cc2c(cc1C)CSC(c1cc(Br)ccc1O)SC2	/	/	/	/	?	-1
COc1cc(NC(=O)c2ccc(-c3nc(CSc4ccccc4)c(C)o3)cc2)cc(OC)c1	/	14µM*	/	/	-20%	-1
Cc1c(C(=O)Nc2cccc(Cl)c2)oc2ccc(S(=O)(=O)N(C)C3CCCCC3)cc12	10%	20µM*	/	/	-29%	-3
CCN1CCCC1CNC(=O)c1cc2c(C)nc3ccccc3c2o1 (stereo not given)	?	25µM*	4	10	17%	1
Cc1nc2cc(NC(C)C(=O)Nc3ccccc3C(C)C)ccc2o1 (stereo not given)	/	/	/	/	-1%	1
CCn1c(COc2ccc(Cl)cc2)n[nH]c1=S	/	/	/	/	16µM*	1
CN(C)CC(O)COC(c1ccc(Cl)cc1)c1ccc(Cl)cc1 (stereo not given)	?	/	-43	-88*	?	1
NC(N)=N/N=C/C(Cl)=C/c1ccccc1	/	/	/	/	-1%	5
CCCNC(=O)c1ccccc1NS(=O)(=O)c1ccc(OC)c(OC)c1	-12%	32µM*	-1	0	0%	-3
